Experimental data published in PubChem BioAssay (NCI).
About 83,000 compounds went through this panel and 20% of them were active in at least one assay; those are over-represented in the sample as a whole.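 Plates (96-well) were seeded with cells, treated with compound at one concentration, and incubated for 48 hours before percent growth was determined.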 Values without a mark were called inactive. Active and inactive are the calls of the source. Rule for the calls: active = growth percent below 10; inactive = the rest.

Experiments:
Test in all cases: NCI-60 one-dose screen, 48 h (100 = growth as untreated, 0 = no growth, -100 = all killed)
Conditions in all cases: 10 µM unless noted
[1] = test system: RPMI-8226 leukemia
[2] = test system: OVCAR-8 ovarian
[3] = test system: OVCAR-5 ovarian
[4] = test system: OVCAR-4 ovarian
[5] = test system: SK-OV-3 ovarian
[6] = test system: IGROV1 ovarian
[7] = test system: OVCAR-3 ovarian
[8] = test system: HS 578T breast
[9] = test system: NCI/ADR-RES ovarian
[10] = test system: T-47D breast
[11] = test system: BT-549 breast
[12] = test system: MDA-MB-435 melanoma
[13] = test system: SW-620 colon
[14] = test system: MCF7 breast
[15] = test system: HCT-116 colon
[16] = test system: HCC-2998 colon
[17] = test system: KM12 colon
[18] = test system: MDA-MB-468 breast
[19] = test system: SR leukemia

SMILES | growth [1] | growth [2] | growth [3] | growth [4] | growth [5] | growth [6] | growth [7] | growth [8] | growth [9] | growth [10] | growth [11] | growth [12] | growth [13] | growth [14] | growth [15] | growth [16] | growth [17] | growth [18] | growth [19]
COCOc1cc2c(=O)c(C)c(C(=O)N[C@@H](Cc3ccccc3)C(O)C(=O)NCc3ccccc3)oc2cc1OC (stereo not given in full) | 67.3% | 2.29% (active) | 92.5% | 28.2% | 22.8% | 57.6% | 65.4% | 9.01% (active) | 88% | 40.7% | -35.5% (active) | 11.2% | 31.1% | 17.3% | -10.4% (active) | 57.3% | -32.6% (active) | 13.9% | 
N#Cc1c(-c2cccc3ccccc23)cc(-c2cccc(OCC(=O)O)c2)[nH]c1=O | 96.5% | 98.9% |  | 91.9% | 108% | 110% | 104% |  | 99% | 105% | 114% | 101% |  | 96.1% | 103% | 110% | 103% |  | 87.2%
COc1ccc(C(=O)/C=C/c2cccc(Br)c2)cc1S(N)(=O)=O | -15.9% (active) | -95.1% (active) | -92% (active) | 7.28% (active) | 8.53% (active) | -33.7% (active) | -47.7% (active) | 30.8% | -21.5% (active) | -71.4% (active) |  | -5.65% (active) | -19.8% (active) | -77.2% (active) | -99.2% (active) | -92.8% (active) | -62.8% (active) |  | 
Cc1cc2nc3c([nH]c2cc1C)c1ccc(=O)cc1n3CCN(C)C |  | 34% | 39.8% | 46.9% | 63.7% | 28.2% | 67.3% | 81.3% | 33.6% | 60% | 65.5% | 45% | 22.6% | 12% | 14.4% | 26.8% | 43.4% | 43% | 3.01% (active)
COc1cc(OC)c2c3nc4cc(C)c(C)cc4nc3n(CCN(C)C)c2c1 |  | -0.293% (active) | 73.1% | 63.3% |  | 55.5% | 97.7% | 84.2% | 3.26% (active) | 60.7% | 78.9% | 87.8% | 35.3% | -17.2% (active) | 39.5% | 77.1% | 84.7% | 65.6% | 0.994% (active)
COCOc1ccc2c(=O)c(C)c(C(=O)N[C@@H](Cc3ccccc3)C(O)C(=O)NCCc3ccc(OC)cc3)oc2c1 (stereo not given in full) | 100% | 107% | 116% | 122% | 113% | 122% | 120% | 104% | 107% | 97.1% | 122% | 115% | 114% | 103% | 104% | 125% | 108% | 95.2% | 
c1ccc(-c2csc(Nc3cccc(Nc4nc(-c5ccccc5)cs4)c3)n2)cc1 | 49.3% | 39.9% | 64.5% | 37.6% | 97.5% | 34.1% | 53.2% | 56.5% | 26.1% | 24% | 31.7% | 44.7% | 66.2% | 15.6% | 40% | 35.5% | 1.06% (active) | 39.2% | 
Cc1cc2nc3c4ccccc4n(CC4=NCCN4)c3nc2cc1C |  | -21.1% (active) | -76.9% (active) | -0.803% (active) | 15.6% | 16.1% | 55.2% | 76.4% | 18.6% | 15.4% | 4.52% (active) | -86.6% (active) | -40.2% (active) | -90.5% (active) | -92.8% (active) | -46.6% (active) | 43% | -57.3% (active) | 0.0191% (active)
CC(=O)NNc1ccc2nnc(-c3ccccc3)n2n1 | 115% | 100% | 113% | 109% | 110% | 108% | 95.4% | 100% | 104% | 105% |  | 103% | 90.6% | 94.8% | 107% | 100% | 104% | 101% | 
